Assay outcomes from PubChem BioAssay.
KB-V1 MDR tox – kills drug-selected multidrug resistant KB-V1 cells; Potency, µM (highest dose often 46.1 µM), hits mostly cytotoxic; 3.4% of 400,000 active; KB-V1 MDR cells viability, CellTiter-Glo, 72 h; AID 1347076; further: nearly all actives have a fitted effect of over 60% in size
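KB-V1, DMEM (no phenol red) + 10% FBS; cpd pin-transferred, titration series; 72 h, 37 degrees C; CellTiter-Glo, luminescence. Data normalized, curve-fit.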
MCF10A rerep – inducers of DNA re-replication in MCF 10A breast cells. 2.9% of 350,000 active. Potency, µM (series often up to 46.1 µM), most hits filed as activators. MCF 10A DNA re-replication, Hoechst nuclear intensity, 48 h; further: nearly all actives have a fitted effect of over 50% in size
SW480 rereplic – inducers of DNA re-replication in SW480 colon cancer cells. SW480 DNA re-replication, Hoechst DNA content imaging, 48 h. Potency, µM (highest dose often 46.1 µM), most hits filed as activators. 1.8% of 340,000 active; further: nearly all actives have a fitted effect of over 55% in size
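Compounds, transferred as 23 nL by pin tool, were incubated with cells for 48 hr; DNA content per nucleus was then quantified by Hoechst staining and fluorescence plate imaging.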
VP16 counter – Gal4-VP16 reporter inhibition counter-screen; Drosophila S2 Gal4-VP16 UAS-luciferase, luminescence, 20 h; Potency, µM (titrated, usually from 53.6 µM), most hits filed as inhibitors; 3.5% of 310,000 active;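 further: Gal4-VP16 expression switched on by copper sulfate through the metallothionein promoter; nearly all actives have a fitted effect of over 50% in size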
RORgamma inh – inhibitors of mouse ROR gamma transcriptional activity; Drosophila S2 Gal4-RORgamma UAS-luciferase reporter, 20 h; 5.4% of 310,000 active; Potency, µM (titrated, usually from 53.6 µM), hits mostly inhibitors; further: nearly all actives have a fitted effect of over 60% in size
Target sequence (P51450 whole entry, looked up, the tested form may be a part): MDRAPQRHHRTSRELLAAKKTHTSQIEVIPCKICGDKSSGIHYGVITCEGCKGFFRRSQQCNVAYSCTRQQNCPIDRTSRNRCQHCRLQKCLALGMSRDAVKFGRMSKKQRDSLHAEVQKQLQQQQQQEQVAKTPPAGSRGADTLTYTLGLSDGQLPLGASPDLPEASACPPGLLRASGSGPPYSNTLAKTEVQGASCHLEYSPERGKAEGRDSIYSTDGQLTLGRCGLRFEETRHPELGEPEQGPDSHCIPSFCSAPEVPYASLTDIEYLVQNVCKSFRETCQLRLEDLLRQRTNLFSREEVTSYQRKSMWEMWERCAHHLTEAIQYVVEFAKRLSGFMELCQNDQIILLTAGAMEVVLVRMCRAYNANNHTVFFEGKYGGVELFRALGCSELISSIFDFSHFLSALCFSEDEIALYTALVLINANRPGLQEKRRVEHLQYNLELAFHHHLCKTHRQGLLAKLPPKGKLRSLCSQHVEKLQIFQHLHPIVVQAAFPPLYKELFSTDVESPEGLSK
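A Gal4/UAS one-hybrid system in insect cells: metallothionein-promoter Gal4–ROR gamma fusion plus Photinus luciferase reporter. Copper sulfate 700 uM final, 20 hr ambient incubation, luminescent detection after 10 min with reagent.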
KB-3-1 cytotox – kills parental KB-3-1 adenocarcinoma cells | KB-3-1 viability, CellTiter-Glo ATP luminescence, 72 h | Potency, µM (series often up to 46.1 µM), most hits filed as cytotoxic | 1.4% of 400,000 active | AID 1347075; further: nearly all actives have a fitted effect of over 60% in size
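Parental KB-3-1 adenocarcinoma cells in phenol-red-free DMEM with 10% FBS were pin-treated with compounds at several concentrations, incubated 72 h at 37 °C, and viability read by CellTiter-Glo luminescence; concentration-effect curves were fitted after normalization.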
Numbers stand for hits; 0 = inactive; ? = inconclusive; - = no result given; [ ] = dose if it differs, or a comment. An excerpt weighted towards active compounds, which were near 10% of everything screened. The call rests on the fitted dose curve; in most records, active means well fitted curve in the direction sought with a large enough effect; inconclusive means small, poorly fitted or top-dose-only effect, or another doubt; inactive means no such curve, though single readings can be large; an effect the other way counts as inactive or inconclusive.

SMILES	KB-V1 MDR tox	MCF10A rerep	SW480 rereplic	VP16 counter	RORgamma inh	KB-3-1 cytotox
CCCCNC(=O)c1nc(C2CCN(S(=O)(=O)c3cccc(C(F)(F)F)c3)CC2)oc1-c1cccc(C(F)(F)F)c1	0	-	-	-	-	0
O=C(N/N=C/c1ccc([N+](=O)[O-])o1)c1cn(-c2ccccc2)nc1-c1ccccc1	?	16.4µM	0	?	?	0
CCOc1ccc(OCC)c(NC(=O)C(NS(=O)(=O)c2ccc(Br)s2)c2ccccc2)c1 (centres undefined)	0	-	-	-	-	0
CCc1c(C)c(C#N)c2nc3ccccc3n2c1NCCCN(C)C	0	-	-	-	-	0
O=C(Nc1ccc2oc(-c3ccccc3)nc2c1)c1ccc2c(c1)OCCO2	8.2µM	21µM	?	0	0	?
COc1cccc(C(=O)Nc2cccc(-c3nnc(-c4ccco4)o3)c2)c1	?	?	0	0	0	?
COc1cccc(-c2cc(C(=O)Nc3nc4ccccc4s3)c3ccccc3n2)c1	21µM	0	0	0	?	0
CCN(c1ccccc1)c1ccc2cc(S(=O)(=O)N3CCCC3)ccc2n1	0	-	-	-	-	0
FC(F)(F)c1ccccc1-c1ccc2ncnc(NC3CC3)c2c1	-	-	-	?	0	-
COc1ccc(C(=O)OCCc2ccc(O)cc2)cc1	0	0	0	13µM	7.1µM	0
O=C(CN1CCc2ccccc2C1)Nc1cc(S(=O)(=O)N2CCOCC2)ccc1N1CCCC1	4.11µM	0	0	0	0	0
COc1ccc(N2CCN(C(=O)c3cc(N4C(=O)C5C6CCC(C6)C5C4=O)ccc3Cl)CC2)cc1 (centres undefined)	4.61µM	0	0	0	?	?
Oc1ccccc1Nc1nc(NCC2CCCO2)c2ccccc2n1 (centres undefined)	16µM	?	0	0	?	?
CCCn1c(CN2CCN(C(=O)OCC)CC2)nc2cc(NC(=O)CC)ccc21	?	16µM	6.5µM	0	0	9.2µM
CC(O)(c1ccc(F)c(F)c1)c1nc(-c2ccc(S(C)(=O)=O)cc2)cs1 (centres undefined)	21µM	-	-	-	-	?
Cc1nc2ccc(NC(=O)c3cc([N+](=O)[O-])cc([N+](=O)[O-])c3Cl)cc2s1	0	?	0	3.16µM	?	0
C=CCCC(=O)N1C[C@H]2CON(C)[C@H]2C[C@H]1c1cccc(Oc2ccccc2)c1	0	-	-	-	-	0
Cc1cccc(Cc2c(C)nc3nc(SCC(=O)NC4CCCCC4)nn3c2C)c1	0	-	-	-	-	0
CC(C)(C)NC(=O)N1CCC(C(=O)O)CC1	0	-	-	-	-	0
Cn1c(=O)c2c(nc(NCc3ccc4c(c3)OCO4)n2Cc2ccccc2)n(C)c1=O	0	?	?	7.08µM	0	23.1µM
COc1cc(/C=C/C(=O)c2ccc(O)cc2)ccc1OCC#N	18µM	?	-	?	?	6.5µM
O=c1c2ccccc2n(Cc2ccccc2Cl)c(=O)n1CCc1ccccc1	?	-	-	-	-	0
Cc1nc(-c2ccccn2)nc(N(C)c2ccccc2)c1Cl	0	0	0	1.58µM	0.316µM	0
O=C(/C=C/c1ccccc1)OCc1ccccc1	-	0	0	0	0[10 µM]	-
CC(CNC(=O)Cn1ccc2cc(S(=O)(=O)N3CCCCCC3)ccc21)c1ccccc1 (centres undefined)	0	-	-	-	-	?
Cc1ccc(C)c2c1cc(C)c1nnc(SCC(=O)Nc3nc4c(s3)CCCC4)n12	0	20.6µM	0	0	0	0
COc1ccc(C2N3CC4(C)CN2CC(c2ccccc2)(C3)C4=O)cc1 (centres undefined)	0	-	-	-	-	0
O=C(Nc1ccc(N2CCCC2)cc1)c1cc(Br)ccc1Cl	?	?	?	0	0	20.6µM
O=C(/C=C/c1ccccc1)N1CCOCC1	?	0	0	0	0	0
O=C1/C(=C/c2cccnc2)SC(=S)N1N1CCOCC1	0	0	0	0	0	0
